Screening data deposited in PubChem by National Center for Advancing Translational Sciences (NCATS).
Compounds with a hit are over-represented: about 12% of the library has one in this group of screens.
BAZ2B inh – blocks human BAZ2B; AlphaScreen BAZ2B-H3K14Ac peptide displacement; AID 504333; Q9UIF8; Potency, µM (top dose mostly 114 µM), for inactives: at the top dose activity change, negative = inhibition, hits mostly inhibitors; 360,000 tested, 4.4% active; further: on the % scale 0 is the no-effect control and ±100 the full control effect; nearly all actives have a fitted effect of over 60% in size
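BAZ2B (50 nM) with biotin-H3(5-23)K14Ac peptide (50 nM) in PBS pH 7.4, 0.01% Tween-20, preformed 30 min, then compound 30 min at room temperature; top concentration 110uM. AlphaScreen streptavidin donor/nickel chelate acceptor beads (10 ug/mL final), 20 min dark, signal read.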
Sfp inh – blocks B. subtilis Sfp PPTase activity; Biochemical Sfp PPTase activity, qHTS; 310,000 tested, 3.5% active; Potency, µM, for the others: largest response in the series, negative = inhibition, usual class: inhibitors; AID 1490; Q9F4F7;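 further: the enzyme is Sfp with the accession as filed and its product quenches rhodamine fluorescence; 0% = enzyme reaction without inhibitor and -100% = no enzyme wells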
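Buffer: 50 mM Hepes-Na pH 7.6, 10 mM MgCl2, 0.01% Nonidet P-40, 0.01% BSA. Enzyme 15 nM, pre-exposed to compound 15 min; substrates then added and fluorescence change tracked over 30 min.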
G9a block – G9a (human) methyltransferase inhibition. Potency, µM (series often up to 102 µM), without a hit: at the highest dose activity, negative = inhibition, hits mostly inhibitors. Q96KQ7. 350,000 tested, 8.8% active. G9a H3K9 monomethylation, AlphaScreen, 2 h; further: on the % scale 0 is the no-effect control and ±100 the full control effect; nearly all actives have a fitted effect of over 75% in size
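Quantitative HTS format: methyltransferase activity on a biotin-tagged H3K9 peptide is measured by AlphaScreen, using a rabbit anti-monomethyl-H3K9 antibody with streptavidin donor and anti-IgG acceptor beads. Final levels are 20 nM enzyme, 500 nM peptide, 20 uM SAM; 2 h RT.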
HP1b binding inh – blocks HP1-beta chromodomain binding to methylated histone tails; P83916; AlphaScreen HP1-beta / biotin-H3K9me3 peptide binding; Potency, µM (doses to about 114 µM), without a hit: at the highest dose activity change, negative = inhibition, usual class: inhibitors; 390,000 tested, 0.56% active; AID 540317; further: nearly all actives have a fitted effect of over 70% in size
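AlphaScreen: HP1-beta (50 nM) preformed 30 min with biotin-H3(1-18)K9me3 peptide (50 nM) in PBS pH 7.4, 0.01% Tween-20. Compound added for 30 min at RT, then streptavidin donor/nickel chelate acceptor beads (10 ug/mL) for 30 min.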
PLK1 PBD inh – PLK1 (human) polo-box domain binding inhibition. Potency, µM, without a hit: max response, negative = inhibition, hits mostly inhibitors. Plk1 PBD binding of FITC phosphopeptide, fluorescence polarization. AID 720504. 360,000 tested, 2.8% active; further: series mostly up to about 57 µM; on the % scale 0 is the no-effect control and ±100 the full control effect; nearly all actives have a fitted effect of over 65% in size
JMJD2A Tudor inh – JMJD2A Tudor domain (human) inhibition | O75164 | AlphaScreen JMJD2A-Tudor / H3K4me3 peptide binding | Potency, µM (highest dose often 114 µM), inactives show at the top dose activity change, negative = inhibition, most hits filed as inhibitors | 390,000 tested, 4.4% active | AID 504339; further: on the % scale 0 is the no-effect control and ±100 the full control effect; nearly all actives have a fitted effect of over 50% in size
* = called active by the depositor; ? = inconclusive; / = no result given; [ ] = dose if it differs, or a comment. The call rests on the fitted dose curve; in most records, active means well fitted curve in the direction sought with a large enough effect; inconclusive means small, poorly fitted or top-dose-only effect, or another doubt; inactive means no such curve, though single readings can be large; an effect the other way counts as inactive or inconclusive. Potency means the concentration at half of the fitted maximal effect.

SMILES	BAZ2B inh	Sfp inh	G9a block	HP1b binding inh	PLK1 PBD inh	JMJD2A Tudor inh
CCC(CC)C(=O)N1CCN(c2ccccc2)CC1	-17%	16%	79µM*	35%	-14%	-17%
COc1cccc(-c2oc3ccccc3c(=O)c2O)c1	/	-11%	/	/	/	/
COc1ccc(-c2cc(=O)c3c(O)cc(O[C@H]4OC(COC5OC(C)C(O)C(O)[C@H]5O)C(O)C(O)C4O)cc3o2)cc1O (stereo not given in full)	/	-16%	-44%[2.33 µM]	/	/	/
O=C(O)/C=C\c1ccc(O)c(O)c1	/	35µM*	2.5µM*	/	/	/
COCCCNC(=S)Nc1cccc2ncccc12	-20%	-14%	?	-9%	27µM*	-7%
CCOC(=O)c1[nH]c(C)c(C(=O)N2CCN(c3ccc(OC)cc3)CC2)c1C	/	0%	?	27%	-7%	-33%
CC(C)Nc1nc(Cl)nc(NN(C)c2nc(N(C)C)nc(N(C)C)n2)n1	-2%	-11%	-5%[59 µM]	21%	-15%	-22%
O=Nc1c(-c2c(O)[nH]c3cc(Br)ccc23)[nH]c2ccccc12	4µM*	-18%	8.4µM*	4µM*	-3%	3.2µM*
CCOc1ccccc1OCC(=O)Nc1ccc(N2CCOCC2)cc1N1CCOCC1	-35%	/	56µM*	-8%	-9%	?
Cc1ccc(CSc2nnc(-c3cccnc3)n2N)cc1	7%	26%	22%[59 µM]	36%	-4%	-4%
Cc1ccc2ncc3c(-c4ccccc4)nn(CC(=O)NC4CCCCC4)c3c2c1	-8%	/	11%[59 µM]	11%	/	-9%
O=C1NCCN/C1=C\C(=O)c1ccc(F)cc1	-5%	-6%	16%[12.7 µM]	29%	1%	-16%
Cc1nc(C)c(-c2ccc(SCC(=O)Nc3ccccc3)nn2)s1	-1%	16%	79µM*	33%	-3%	8%
Cc1ccc(-c2ccc(C3C(C#N)=C(N)Oc4n[nH]c(C)c43)o2)cc1 (stereo not given)	?	50µM*	?	?	?	?
Cc1csc2nc(CN3CCN(CC(=O)N(C)C)CC3)cc(=O)n12	8%	16%	45µM*	41%	0%	1%
COc1ccc(NC(=O)N2CC3(CCNCC3)C2)cc1	/	0%	-2%[12.7 µM]	/	/	/
NCCn1c(-c2ccccc2)cc(C(=O)O)c1-c1ccccc1F	?	-7%	50µM*	24%	-26%	-29%
CCOc1ccc(NC(=O)NCCN2CCN(c3cccc(C)c3C)CC2)cc1	-17%	8%	-4%	27%	2%	-8%
O=C(Nc1ccc(F)cc1)c1ccc2nc[nH]c2c1	-9%	1%	-8%	25%	-8%	-9%
COc1cc(/C=N/NC(=O)c2ccc([N+](=O)[O-])cc2Cl)cc(Br)c1O	2%	1%	45µM*	10%	-4%	-4%
COc1ccc(OC)c(NC(=O)N(C)CCc2c(C)nn(C)c2C)c1	-3%	/	1%[12.7 µM]	50%	/	1%
CCS(=O)(=O)c1nc(S(=O)(=O)c2ccc(Cl)cc2)c(NCc2ccc(Cl)cc2)s1	0%	/	2%[59 µM]	25%	/	-16%
COc1ccccc1C(=O)NCC(c1ccco1)N1CCc2ccccc21 (stereo not given)	50µM*	/	50µM*	5%	-7%	?
CCOc1cc(C(=O)N2CCC3(CC2)NCCc2[nH]cnc23)cc(OCC)c1OCC	-6%	4%	/	40%	1%	-4%
COc1ccc(-c2cc3nc(C)c(CCC(=O)N4CCN(c5cc(C)ccc5C)CC4)c(C)n3n2)c(OC)c1	-12%	/	11%[59 µM]	22%	/	-16%
SMILES	BAZ2B inh	Sfp inh	G9a block	HP1b binding inh	PLK1 PBD inh	JMJD2A Tudor inh
Cc1ccc(-n2nc(CO)c(C(=O)NC(C)CCCc3ccccc3)n2)cc1C (stereo not given)	-2%	/	7%[59 µM]	45%	/	-13%
COCCC(=O)N1CCC(Oc2ccc(C(=O)N(C)C3CCCCC3)cc2)CC1	3%	15%	-2%[0.501 µM]	13%	-7%	-8%
C#CCOCCOCCOCCNc1nc(N2CCN(C(=O)CCCCCCCCCCNC(=O)Cn3cc(CCCCCN)nn3)CC2)nc(N2CCN(C(=O)CCCCCCCCCCNC(=O)Cn3cc(CCCCCN)nn3)CC2)n1	56µM*	/	-13%[2.33 µM]	?	-8%	56µM*
O=C1CC(N2CCC(c3nc4ccccc4[nH]3)CC2)C(=O)N1c1ccccc1F (stereo not given)	-22%	8%	35µM*	-4%	?	-19%
Cc1ccc(C(=O)CSc2nccn2-c2ccccc2)cc1	56µM*	?	32µM*	?	21µM*	?
CCOC(=O)c1noc2nc(C)n(CC(=O)Nc3ccc(Br)cc3C)c(=O)c12	1%	/	5%[59 µM]	22%[57 µM]	/	?
COc1ccc(-c2cc3nc(C)c(CCC(=O)N4CCN(c5ccccc5F)CC4)c(C)n3n2)c(OC)c1	-11%	/	-32%[59 µM]	4%	/	-22%
COc1cccc(NC(=O)CN(C)CC(=O)NC(C)c2ccccc2)c1 (stereo not given)	6%	6%	71µM*	31%	3%	-1%
CN(C)c1ccc(C(=S)N2CCOCC2)cc1	/	1%	3%[59 µM]	23%	-4%	1%
CC1CCCN(S(=O)(=O)c2cc(C(=O)NCCc3ccc(S(N)(=O)=O)cc3)ccc2Cl)C1 (stereo not given)	/	/	/	33%	7%	-27%
O=C(O)CCc1n[nH]c(=S)[nH]c1=O	2%	56µM*	-48%	29%	-5%	-1%
COC(=O)c1ccc(NS(=O)(=O)c2cccc3cccnc23)cc1	8%	17%	12%	16%	-8%	17%
O=C(NNc1ccccn1)C(=O)NNS(=O)(=O)c1ccc(F)cc1	40µM*	6%	38%	19%	-7%	-29%
CC(=O)N(Cc1cc(=O)[nH]c2ccccc12)c1ccccc1C	-1%	-16%	25µM*	-3%	-9%	?
Cc1ccccc1NC(=O)CSc1ccsc1[N+](=O)[O-]	40µM*	-10%	?	?	?	25µM*
Cc1cc(F)ccc1S(=O)(=O)Nc1ncnc2sccc12	-20%	16%	22%	0%	21µM*	-2%[11.4 µM]
O=C(N/N=C/c1cc(Br)cc(Br)c1O)c1cccc(S(=O)(=O)N2CCOCC2)c1	-1%	14%	45%[59 µM]	0%	49%	89µM*
CCOC(=O)C1(C)C=C(Nc2ccc(Br)cc2)C(=O)N1c1ccccc1 (stereo not given)	1%	/	?	14%	/	-6%
COc1ccc(OC)c(S(=O)(=O)NCC(c2ccco2)N2CCc3ccccc32)c1 (stereo not given)	?	/	50µM*	-34%	-2%	?
